What was measured:
[1] = system: Vero E6 infected with SARS-CoV-2; assay: morphology score (similarity to uninfected cells); higher = more like uninfected cells; conditions: 24 h
[2] = system: Vero E6 infected with SARS-CoV-2; assay: SARS-CoV-2 infection rate relative to infected DMSO; higher = more infection, active = 60 or less; conditions: 24 h

SMILES	morphology score [1]	SARS-CoV-2 infection rate [2]
C=CC(=O)O [acrylate] (10 µM)	-0.0871	109% (inactive)
O=C1CCC[C@@H]2[C@H]3C[C@@H](CN12)[C@@H]1CCCCN1C3 [lupanine] (10 µM)	-0.065	102% (inactive)
COc1ccc(C(C)(C)C)cc1CN[C@H]1C2CCN(CC2)[C@H]1C(c1ccccc1)c1ccccc1 [maropitant] (0.833333 µM)	0.103	104% (inactive)
Cc1cc(CN)cc(C)c1NC(=O)c1ccc(-c2cc(Cl)ccc2Cl)o1 (10 µM)	0.717	7.5% (active)
CNC(=S)C1(c2ccccn2)CCCS1 (stereo not drawn) [picartamide] (10 µM)	-0.0189	106% (inactive)
OC[C@@H](O)[C@@H](O)[C@H](O)[C@@H](O)CO [sorbitol] (10 µM)	-0.0534	110% (inactive)
CC(C)(C)c1ccc(S(=O)(=O)NCc2ccc(C(=O)Nc3cccnc3)cc2)cc1 (0.833333 µM)	0.0631	107% (inactive)
CC(C)n1nnc2cc(C(=O)O)ccc21 (10 µM)	0.0496	102% (inactive)
C[C@@H](N)Cc1c[nH]c2ccc(O)cc12 [alpha-methylserotonin] (10 µM)	0.251	97% (inactive)

— the supplement of paper PMC13380429
